Measurements as given in PubChem BioAssay (NCATS).
Records with an inconclusive call do not appear. Where a call stands in place of a potency, no number is given. Activity calls are given as the source filed them. The call rests on the fitted dose curve; in most records, active means well fitted inhibition curve with a large enough effect; inconclusive means small, poorly fitted or top-dose-only effect, or effect the other way; inactive means flat fitted curve, though single readings scatter.

The compounds below were run against ATP-dependent 6-phosphofructokinase (Trypanosoma brucei brucei) (UniProt O15648) (assay: qHTS Assay to Find Inhibitors of T. brucei phosphofructokinase: hit validation (AID 492961;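 further: luminescence reports ADP formed as PFK phosphorylates fructose-6-phosphate with ATP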)). Conditions: T. brucei PFK, ADP-Glo luminescence; series mostly up to 51.4 µM.
Outline: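 Compounds titrated; %activity normalized to 0x and 1x enzyme controls, curve-fitted. Readout: ADP-Glo luminescence after 45 min room-temperature reaction of 1.25 nM PFK, 0.1 mM ATP, 0.5 mM F6P, pH 8.0.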

ATP-dependent 6-phosphofructokinase (Trypanosoma brucei brucei), sequence (O15648 whole entry, looked up): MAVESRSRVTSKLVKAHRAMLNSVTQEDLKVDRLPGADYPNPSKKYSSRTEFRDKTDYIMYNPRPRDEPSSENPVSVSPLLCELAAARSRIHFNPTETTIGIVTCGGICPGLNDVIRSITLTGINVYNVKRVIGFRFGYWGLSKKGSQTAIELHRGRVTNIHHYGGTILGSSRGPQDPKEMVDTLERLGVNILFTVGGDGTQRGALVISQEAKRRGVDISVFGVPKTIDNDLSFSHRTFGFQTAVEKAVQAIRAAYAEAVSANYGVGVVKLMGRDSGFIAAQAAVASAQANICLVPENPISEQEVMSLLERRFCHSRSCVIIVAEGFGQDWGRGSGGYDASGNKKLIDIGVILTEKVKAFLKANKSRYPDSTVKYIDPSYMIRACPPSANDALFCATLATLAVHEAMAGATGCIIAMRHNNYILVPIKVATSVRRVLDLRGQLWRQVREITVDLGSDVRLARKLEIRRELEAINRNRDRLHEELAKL

Question: How did the Potency turn out when `O=C(Nc1cccc(C2=NCCN2)c1)Nc1cccc(C2=NCCN2)c1` was run?
Answer: inactive

Question: For `COc1cc([C@H]2Oc3cc([C@H]4Oc5cc(O)cc(O)c5C(=O)[C@@H]4O)ccc3O[C@@H]2CO)ccc1O`, which Potency is on record?
Answer: inactive

Question: How did the Potency turn out when `FC(F)(F)C(F)(F)C(F)(F)C(F)(F)C(F)(F)C(F)(F)C(F)(F)C(F)(F)Br` was run?
Answer: inactive

Question: For `Cl/C(=C\n1cncn1)c1ccc(Cl)cc1Cl`, which Potency is on record?
Answer: inactive

Question: Which Potency does the source give for `CCOC(=O)Nc1ccc2c(c1)N(C(=O)CCN1CCOCC1)c1ccccc1S2` here?
Answer: inactive

Question: For `Nc1ccc(S(=O)(=O)Nc2cnc3ccccc3n2)cc1`, which Potency is on record?
Answer: inactive

Question: Which Potency does the source give for `O=C(CCCN1CC=C(n2c(=O)[nH]c3ccccc32)CC1)c1ccc(F)cc1` here?
Answer: inactive

Question: With `CC(=O)Nc1ccc(OC(=O)c2ccccc2OC(C)=O)cc1` as the compound, how does the Potency read?
Answer: inactive

Question: With `O=C(O)C(Cc1cc(I)c(O)c(I)c1)c1ccccc1` (stereo unspecified) as the compound, how does the Potency read?
Answer: inactive

Question: `CCCCCCCCCCCCSCCOCCO` was tested. Which Potency did it give?
Answer: inactive

Question: `O=C(Nc1ncc([N+](=O)[O-])s1)c1cccs1` was tested. Which Potency did it give?
Answer: inactive

Question: `CCCN(CCc1cccs1)[C@H]1CCc2c(O)cccc2C1` was tested. Which Potency did it give?
Answer: inactive

Question: `Cc1ccc2c(Br)cc(Br)c(O)c2n1` was tested. Which Potency did it give?
Answer: inactive

Question: With `Cn1c(=O)c2[nH]c(Br)nc2n(C)c1=O` as the compound, how does the Potency read?
Answer: inactive

Question: For `Nc1ccc(S(=O)(=O)NCc2ccccc2)cc1`, which Potency is on record?
Answer: inactive

Question: Which Potency does the source give for `CN(C)C(=O)Nc1ccc(Cl)c(Cl)c1` here?
Answer: inactive

Question: With `O=C(NCCc1c[nH]c2ccccc12)c1cccnc1` as the compound, how does the Potency read?
Answer: inactive

Question: Which Potency does the source give for `COc1ccccc1N1CCN(CCCCNC(=O)c2ccc(-c3ccc(C(C)=O)cc3)cc2)CC1` here?
Answer: inactive

Question: With `CCC(C(=O)OCCOCCN(CC)CC)c1ccccc1` (stereo unspecified) as the compound, how does the Potency read?
Answer: inactive

Question: With `Cc1cccc(C)c1NC(=O)CN1CCCCCC1` as the compound, how does the Potency read?
Answer: inactive

Question: `CCN(CC)CCOc1ccc2c(c1)C(=O)c1cc(OCCN(CC)CC)ccc1-2` was tested. Which Potency did it give?
Answer: inactive

Question: For `C[C@@H](O)[C@H]1C(=O)N2C(C(=O)O)=C(S[C@@H]3CN[C@H](CNS(N)(=O)=O)C3)[C@H](C)[C@H]12`, which Potency is on record?
Answer: inactive

Question: With `CC(=O)Oc1ccc(C)cc1` as the compound, how does the Potency read?
Answer: inactive

Question: `NC(N)=NN=C(/C=C/c1ccc([N+](=O)[O-])o1)/C=C/c1ccc([N+](=O)[O-])o1` was tested. Which Potency did it give?
Answer: inactive

Question: `O=C(O)c1ccc(S(=O)(=O)N(Cl)Cl)cc1` was tested. Which Potency did it give?
Answer: inactive

Question: For `CC(=O)Nc1ccc(OCC(O)CNC(C)C)cc1` (stereo unspecified), which Potency is on record?
Answer: inactive

Question: For `FC1(F)C(F)(F)C(F)(F)C2(F)C(F)(F)C(F)(F)C(F)(F)C(F)(F)C2(F)C1(F)F` (stereo unspecified), which Potency is on record?
Answer: inactive

Question: For `CC(C)CCCC(C)N` (stereo unspecified), which Potency is on record?
Answer: inactive

Question: `CCCCCN=C(N)N/N=C/c1c[nH]c2ccc(OC)cc12` was tested. Which Potency did it give?
Answer: inactive

Question: With `CN(C)CCN1C(=O)c2ccccc2N(C)c2ccccc21` as the compound, how does the Potency read?
Answer: inactive

Question: `CC(C)Nc1cccnc1N1CCN(C(=O)c2cc3cc(NS(C)(=O)=O)ccc3[nH]2)CC1` was tested. Which Potency did it give?
Answer: inactive

Question: Which Potency does the source give for `COc1cc(NS(=O)(=O)c2ccc(N)cc2)ncn1` here?
Answer: inactive

Question: With `Cc1cccc(C)c1NC(=O)CN1CCCC1` as the compound, how does the Potency read?
Answer: inactive

Question: For `C=C[C@@]1(C)CC(=O)[C@]2(O)[C@@]3(C)[C@@H](O)CCC(C)(C)[C@@H]3[C@H](O)[C@H](OC(C)=O)[C@@]2(C)O1`, which Potency is on record?
Answer: inactive

Question: With `CN(C)CCOC(c1ccc(Cl)cc1)c1ccccn1` (stereo unspecified) as the compound, how does the Potency read?
Answer: inactive

Question: For `C#C[C@]1(O)CC[C@H]2[C@@H]3CCc4cc(OC)ccc4[C@H]3CC[C@@]21C`, which Potency is on record?
Answer: inactive
